Sampled rows, rich in hits. Any-hit rate of the full collection: about 2.2%.
Cardio protect – cardioprotection against H2O2-induced cell death, primary screen, uHTS, H9c2 cells, ATPLite luminescence; protection from H2O2 cell death, % at 20 µM; H9c2 cardiomyocytes, H2O2 injury protection, 2 h; 360,000 tested, 0.63% active;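 active = compounds giving at least 50% protection of heart cells from peroxide-induced death in the single-dose screen, raw or plate-pattern-corrected value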
iPSC survival up – enhancers of single-cell hiPSC survival, primary screen, ATPlite luminescence; 100% = ROCK inhibitor wells, 0% = DMSO; survival enhancement, % at 20 µM; 360,000 tested, 0.044% active; AID 602274, 2012; in the data active = survival enhancement above about 18%;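 note: cells exposed to compounds for 16 hours before the ATP read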
Myeloid diff 2 – induction of myeloid progenitor differentiation, primary screen, cell-based, flow cytometry, MLPCN library; 360,000 tested, 1% active; calls only at 10 µM; AID 624256, 2012; ER-HoxA9 myeloid progenitors, lysozyme-GFP differentiation;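 active = normalized GFP-positive differentiation at or above the plate's own cutoff, the solvent-only control mean plus 3 SD; inconclusive = no clear call, values can overlap the other calls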;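 note: cells exposed to compound for four days before flow analysis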
ABCB6 inh 2 – ABCB6 transporter inhibitors, primary screen, K562-ABCB6 cells, flow cytometry, MLPCN library | 360,000 tested, 0.19% active | fluorescence ratio to DMSO, % at 10 µM | K562-ABCB6 porphyrin accumulation, 1 h; hits give low values | AID 602162, 2011 | ATP-binding cassette sub-family B member 6 (Homo sapiens), Q9NP58;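 active = fluorescence ratio to DMSO below 75%, the collection mean minus 3 SD; inconclusive = too few cells collected in the well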;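 note: signal is porphyrin accumulated inside mitochondria; lower ratio means ABCB6 inhibition with less porphyrin fluorescence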
Target sequence (Q9NP58 whole entry, looked up): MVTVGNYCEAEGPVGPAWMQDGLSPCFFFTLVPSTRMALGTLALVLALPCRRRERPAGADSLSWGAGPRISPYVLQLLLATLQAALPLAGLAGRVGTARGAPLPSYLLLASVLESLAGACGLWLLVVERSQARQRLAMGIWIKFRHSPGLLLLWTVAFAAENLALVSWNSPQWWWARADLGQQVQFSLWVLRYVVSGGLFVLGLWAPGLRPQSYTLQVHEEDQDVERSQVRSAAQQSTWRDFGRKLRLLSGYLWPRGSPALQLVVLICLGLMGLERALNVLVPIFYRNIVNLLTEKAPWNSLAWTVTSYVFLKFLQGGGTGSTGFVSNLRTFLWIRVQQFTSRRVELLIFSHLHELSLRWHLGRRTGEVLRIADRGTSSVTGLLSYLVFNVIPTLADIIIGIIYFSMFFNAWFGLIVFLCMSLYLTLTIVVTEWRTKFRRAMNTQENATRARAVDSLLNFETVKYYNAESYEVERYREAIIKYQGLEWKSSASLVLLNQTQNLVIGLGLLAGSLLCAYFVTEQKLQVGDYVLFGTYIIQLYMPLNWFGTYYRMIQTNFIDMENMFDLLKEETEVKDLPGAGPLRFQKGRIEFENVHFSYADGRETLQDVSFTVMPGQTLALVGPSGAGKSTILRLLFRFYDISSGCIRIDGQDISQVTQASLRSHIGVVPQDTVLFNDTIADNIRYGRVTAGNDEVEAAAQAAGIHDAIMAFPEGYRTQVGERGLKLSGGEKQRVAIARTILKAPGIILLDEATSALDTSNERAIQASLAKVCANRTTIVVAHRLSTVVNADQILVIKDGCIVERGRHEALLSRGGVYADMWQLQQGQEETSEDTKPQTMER
MIN6 prolif-1 – inducers of MIN6 beta-cell proliferation, primary screen, ATP luminescence, uHTS; 330,000 tested, 0.29% active; AID 2380, 2010; proliferation, % at 10 µM; MIN6 cells proliferation, ATPlite luminescence, 48 h; cells starved in 0.2% serum; 100% = growth in 10% serum;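 active = compounds whose signal lies at least 3.5 SD above the mean of all wells on their plate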
MIN6 prolif-2 – inducers of beta-cell proliferation in MIN6, confirmation, MIN6 cells, mouse; proliferation increase, % at 50 µM; ATPlite luminescence, 48 h; cells kept in 0.2% serum; scaled between 0.2% and 10% serum; 920 tested, under 10 active; shares compounds with MIN6 prolif-1;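 active = proliferation increase above 40% at any of the four tested concentrations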
Large screens that a line does not name were inactive (follow-up assays come after a bar, where shown).

O=C(NNC(=O)c1ccc(NC(=O)c2ccccc2)cc1)c1ccc(F)cc1	none
O=C1NC(c2ccc(Br)cc2)Oc2ccccc21 (configuration not stated)	MIN6 prolif-1 6.4 | MIN6 prolif-2 inactive
O=C(NC1CCCCCC1)C1CCN(S(=O)(=O)c2cccc3cccnc23)CC1	none
CCOc1ccc(C(=O)NCC(=O)OCCCC(=O)c2ccc(F)cc2)cc1OCC	MIN6 prolif-1 14 | MIN6 prolif-2 inactive
CSCCCN1CC[C@@H](N2CCN(c3ccccc3F)CC2)[C@H](O)C1	none
CC(C)c1nc2sc3c(SCC(N)=O)ncnc3c2c2c1CCC2	MIN6 prolif-1 5.1 | MIN6 prolif-2 inactive
Cc1c(NS(=O)(=O)c2cc(C(=O)N3CCCC(C)C3)ccc2Cl)c(=O)n(-c2ccccc2)n1C (configuration not stated)	none
COC(=O)[C@H]1[C@H]2C[C@@H]3c4[nH]c5cc(OC)ccc5c4CCN3C[C@H]2C[C@@H](OC(=O)c2cc(OC)c(OC)c(OC)c2)[C@@H]1OC	none
Cc1c(NC(=O)C(C)OC(=O)CC2CC3CCC2C3)c(=O)n(-c2ccccc2)n1C (configuration not stated)	MIN6 prolif-1 9.1 | MIN6 prolif-2 inactive
O=c1c2ccccc2nc(SCc2cn3ccsc3n2)n1-c1ccccc1	MIN6 prolif-1 6.1 | MIN6 prolif-2 inactive
Cc1ccc(N(CC(=O)NC(C)(C)C)C(=O)CNC(=O)c2cccs2)cc1	none
CC(C)(C)OC(=O)NCc1ccc(NC(=O)c2nc[nH]c2C(=O)NCCNC(=O)c2[nH]cnc2C(=O)Nc2ccc(CNC(=O)OC(C)(C)C)cc2)cc1	none
CC(C)Cc1nc2n[nH]c(N)c2c2c1CCC2	MIN6 prolif-1 0.0 | MIN6 prolif-2 inactive
CCCn1c(N)c(C(=O)COC(=O)/C=C/c2ccc(OC(F)F)c(OC)c2)c(=O)[nH]c1=O	MIN6 prolif-1 7.4 | MIN6 prolif-2 inactive
CCNS(=O)(=O)c1ccc(NC(=O)c2cccnc2)cc1	MIN6 prolif-1 11 | MIN6 prolif-2 inactive
CCOc1ccc(-c2c(C(=O)N/N=C/c3cccs3)nnn2-c2nonc2N)cc1	none
CCCn1c(=N)c(S(=O)(=O)c2ccc(F)cc2)cc2c(=O)n3ccccc3nc21	MIN6 prolif-1 17 | MIN6 prolif-2 inactive
CSc1ccccc1NC(=O)COc1ccc(S(=O)(=O)N2CCCC2)cc1	none
Cc1cc(NC(=O)CSc2nnnn2-c2ccc(C)c(C)c2)no1	none
O=C(NCc1ccco1)c1cc2nc(-c3cccs3)cc(C(F)(F)F)n2n1	MIN6 prolif-1 7.8 | MIN6 prolif-2 inactive
CC(=O)c1c(N)[nH]c(-c2ccccc2)nc1=S	none
CC(C)(Oc1ccc(Cl)cc1)C(=O)Nc1c2c(nn1C(C)(C)C)CS(=O)(=O)C2	MIN6 prolif-1 15 | MIN6 prolif-2 inactive
Cc1cccc(/C=N/n2c(C3CCCCC3)n[nH]c2=S)c1	MIN6 prolif-1 6.7 | MIN6 prolif-2 inactive
CN1C(=O)N(C)c2ccc(Br)c3cccc1c23	MIN6 prolif-1 8.6 | MIN6 prolif-2 inactive
CCN(CC)CCn1nc2c3c(cccc3c1=O)-c1ccccc1-2	Myeloid diff 2 inconclusive
CCc1nccn1S(=O)(=O)c1cc(OC)c(Cl)cc1OC	none
S=C(Nc1ccc(Cl)cc1)N1CCOCC1	none
O=C(Cc1ccccc1)NCCC1=CCCCC1	none
CCCN1CCN(CC(=O)Nc2nnc(C)s2)CC1	none
CN(CC(=O)Nc1ccc(S(=O)(=O)N2CCCC2)cc1)Cc1c(F)cccc1Cl	none
O=C(CSc1nc2[nH]ncc2c(=O)[nH]1)Nc1nccs1	none (no result: Cardio protect, iPSC survival up, Myeloid diff 2, ABCB6 inh 2)
Nc1nc2ncc(CNc3ccc(C(=O)N[C@@H](CCC(=O)O)C(=O)O)cc3)nc2c(=O)[nH]1	none
COC(=O)C1CSC(c2ccc(Cl)cc2)N1C(=O)c1ccccc1 (configuration not stated)	none
C/C(=N/NC(=O)c1cccs1)c1cccc(N)c1	none
CCCCn1c(-c2nonc2N)nc2ccccc21	MIN6 prolif-1 8.1 | MIN6 prolif-2 inactive
Cc1ccc(S(=O)(=O)CCSc2cccc(C(=O)Nc3ccccc3C(=O)O)c2)cc1	none
O=C1Nc2ccc(Br)cc2C1(O)c1ccccc1 (configuration not stated)	none (no result: Myeloid diff 2)
COC(=O)c1ccc(CO/N=C/c2ccc(OC)cc2OC)cc1	MIN6 prolif-1 8.0 | MIN6 prolif-2 inactive
S=c1[nH]nc(C2CCCCC2)n1/N=C/c1cccc(Br)c1	none
COc1ccc(CC(=O)N2CCN(c3ccc(C4=NNC(=O)CC4C)cc3)CC2)cc1 (configuration not stated)	MIN6 prolif-1 4.6 | MIN6 prolif-2 inactive
CCC(Cc1ccccc1)NC(=O)Cn1cccc1C(=O)c1ccccc1 (configuration not stated)	Myeloid diff 2 inconclusive, MIN6 prolif-1 16 | MIN6 prolif-2 inactive
O=C(OCc1ccc(Br)cc1)c1cccnc1	none
COc1ccc(C2CC(c3cccc(OC)c3)n3nc(N)nc3N2)cc1 (configuration not stated)	MIN6 prolif-1 9.1 | MIN6 prolif-2 inactive
Cc1ccc(NC(=O)CN(C)C(=O)COC(=O)c2ccc(NC(=O)CC#N)cc2)cc1	none
Cc1ccc(CSc2nnc(-c3ccccc3N)c(=O)[nH]2)cc1	none
Cc1cc(C)c(C)c(S(=O)(=O)Nc2ccccc2C(=O)NCCCN2CCOCC2)c1C	MIN6 prolif-1 8.2 | MIN6 prolif-2 inactive
COc1ccc(C2(C)NC(=O)N(Cc3cc(Cl)cc4c3OCOC4)C2=O)cc1OC (configuration not stated)	MIN6 prolif-1 15 | MIN6 prolif-2 inactive
Cc1cc(C)c(NC(=O)c2ccc3c(c2)C(=O)N(Cc2cccnc2)C3=O)c(C)c1	none
CC(=O)c1cccc(NC(=O)Nc2cccnc2)c1	MIN6 prolif-1 7.9 | MIN6 prolif-2 inactive
C=CCNC(=O)c1onc(CSc2ccccc2CC)c1C(=O)O	MIN6 prolif-1 12 | MIN6 prolif-2 inactive
COc1ccc2cc(C(=O)C3CCCN(C(=O)c4cnccn4)C3)ccc2c1 (configuration not stated)	none
CN(c1ccc(C(=O)Nc2cccnc2)cc1)S(=O)(=O)c1ccccc1	MIN6 prolif-1 0.0 | MIN6 prolif-2 inactive
Cc1cccc(-n2ccnc2SCC(=O)Nc2nnc(C)s2)c1	none

Assay outcomes deposited in PubChem by several laboratories.
